Source: PubChem (Broad Institute)
Compounds with a hit are over-represented: about 1.8% of the library has one in this group of screens.
PDI inh: inhibitors of human PDI, primary screen, biochemical, turbidity, single point, plate reader | Protein disulfide-isomerase (Homo sapiens), P07237 | PDI insulin aggregation turbidity, A650, 90 min | inhibition, % at 10 µM | hit rate 0.052% among 350,000 | AID 588391, 2011;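 active means mean inhibition across replicates of 30% or more, whatever share of single replicates reach that level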
Target sequence (P07237 whole entry, looked up): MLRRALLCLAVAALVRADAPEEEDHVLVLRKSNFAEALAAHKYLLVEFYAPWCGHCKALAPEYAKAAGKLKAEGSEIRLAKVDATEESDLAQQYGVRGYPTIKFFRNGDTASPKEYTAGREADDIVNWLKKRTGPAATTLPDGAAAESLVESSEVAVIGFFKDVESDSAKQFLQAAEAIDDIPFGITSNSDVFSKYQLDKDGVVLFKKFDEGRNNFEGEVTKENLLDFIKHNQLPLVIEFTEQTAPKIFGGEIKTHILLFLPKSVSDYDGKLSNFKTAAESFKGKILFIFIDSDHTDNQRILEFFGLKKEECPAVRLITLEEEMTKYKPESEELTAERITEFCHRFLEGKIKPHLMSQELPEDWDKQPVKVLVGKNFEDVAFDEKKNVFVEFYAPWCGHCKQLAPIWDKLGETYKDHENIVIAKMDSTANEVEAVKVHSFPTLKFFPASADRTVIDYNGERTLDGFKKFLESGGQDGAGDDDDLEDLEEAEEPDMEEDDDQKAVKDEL
ERp5 inh: inhibitors of ERp5-driven insulin aggregation, primary screen, biochemical, turbidity, absorbance 650 nm, single point; Protein disulfide-isomerase A6 (Homo sapiens), Q15084; 90 min; inhibition, % at 9.99 µM; hit rate 0.05% among 350,000; AID 651711, 2012;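 active means mean replicate inhibition above about 25%, with every replicate also reaching it, limit read from the data, passing the limit was not always enough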
MLL AF4-AF9 inh: inhibitors of AF4 peptide binding to AF9, primary screen, biochemical, AlphaScreen, biotin-AF4 peptide, FLAG-AF9, single point; Protein AF-9 (Homo sapiens), P42568; inhibition, % at 10 µM; hit rate 0.47% among 350,000; AID 651704, 2012;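 active means every replicate reaching a set inhibition limit, whatever the replicate mean, cut at about 25% in these data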;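 further: 0% = plate neutral control median and 100% = total signal loss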
ERAP1 HTS inh: human ERAP1 aminopeptidase inhibitors, primary screen, biochemical, single point, plate reader; inhibition, % at 10.7 µM; recombinant ERAP1, Leu-AMC fluorescence, 60 min; hit rate 0.15% among 340,000;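 active means mean replicate inhibition of at least 30%, or all replicates individually reaching that 30% level; inactive means mean below 30% and not every replicate reaching it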;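 further: 0% = neutral control wells and 100% = L-leucinethiol positive control wells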
DENV2 CPE: inhibitors of DENV2 cytopathic effect, primary screen, cell-based, plate reader, single concentration; DENV2-infected cells, cytopathic effect rescue; CPE inhibition, % at 9.99 µM; hit rate 1.7% among 350,000; in the data active means CPE inhibition above about 20%, passing the limit was not always enough; tested in BHK-21 cells;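 further: 0% = median of neutral control wells and 100% = median of positive control wells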
* marks the source's active call; other numbers are inactive results; ? = inconclusive; . = no result shown.

SMILES | PDI inh | ERp5 inh | MLL AF4-AF9 inh | ERAP1 HTS inh | DENV2 CPE
C[C@@H]1CN([C@@H](C)CO)C(=O)c2cc(C#CCN(C)C)cnc2O[C@H]1CN(C)C(=O)c1ccc(F)cc1 | . | -8 | 0 | 2 | 5
Cc1cccc(NS(=O)(=O)c2ccc(C(=O)NCC3CCCO3)cc2)c1C (configuration not stated) | -1 | 2 | 0 | 1 | -10
Cc1ccc(NC(=S)N2CCN(S(=O)(=O)c3ccc(C)cc3)CC2)cc1 | 0 | 2 | -2 | -3 | 27*
O=C(C[C@@H]1CC[C@H]2[C@@H](COC[C@@H](O)CN2C(=O)c2ccncc2)O1)Nc1ccc(-c2ccccc2)cc1 | . | 2 | 2 | 2 | 21*
Nc1nnc(SCC(=O)Nc2cccc(Cl)c2)s1 | -1 | -1 | -2 | 3 | 50*
CCCC#Cc1cnc2c(c1)C(=O)N([C@@H](C)CO)C[C@@H](C)[C@H](CN(C)C(=O)c1ccc3c(c1)OCO3)O2 | . | 1 | 1 | -1 | 83*
CC(C)CC1NC(=O)c2ccccc2-n2c1nc1ccccc1c2=O (configuration not stated) | . | 3 | -6 | -3 | 40*
CCOc1cccc(/C=C/C(=O)O)c1 | -2 | -4 | 47* | -1 | -10
COc1ccc2c3c(n(C)c2c1)[C@H](CO)NCC31CN(Cc2ccncc2)C1 | . | . | 4 | . | 13
CN1CCN(C(=O)C[C@@H]2C[C@@H]3c4cc(NS(C)(=O)=O)ccc4O[C@@H]3[C@@H](CO)O2)CC1 | . | 1 | 1 | -3 | 5
COC(=O)c1cn(CC(=O)N2CCC3(CC2)C(=O)NCN3c2ccccc2)nn1 | . | 3 | -1 | 3 | 12
CCCC#Cc1cnc2c(c1)C(=O)N([C@@H](C)CO)C[C@H](C)[C@H](CN(C)C(=O)c1cccc(F)c1)O2 | . | -12 | -5 | 3 | 27*
COc1ccc(C(CC(=O)N2CCCC2)c2c(OC)cc(OC)c3c(-c4ccccc4)cc(=O)oc23)cc1 (configuration not stated) | 0 | -2 | 1 | -3 | 1
C/C=C/c1ccc([C@H]2[C@@H](CO)N(CC3CCCC3)C23CN(C(=O)CC)C3)cc1 | . | -3 | 3 | 8 | 29*
CCCNC(=O)[C@H]1[C@H](CO)[C@H]2Cn3c(cccc3=O)[C@@H]1N2C(=O)Nc1cc(F)ccc1F | . | . | 1 | 0 | -7
O=C(Cc1cccnc1)N1CC2(C1)[C@H](c1ccccc1)[C@@H](CO)N2C(=O)C1CCCC1 | . | 2 | 0 | 0 | -1
Cc1ccc(S(=O)(=O)N2CCOCC2)cc1NC(=O)CN(C)CC(=O)Nc1cccc(F)c1 | 6 | 8 | 1 | 2 | 83*
C[C@H]1CN([C@@H](C)CO)S(=O)(=O)c2ccc(C#Cc3ccccc3)cc2O[C@@H]1CN(C)S(=O)(=O)c1cn(C)cn1 | . | 2 | -1 | 1 | 34*
CCCN1[C@@H]2Cn3c(ccc(-c4ccccc4F)c3=O)[C@H]1[C@@H](C(=O)NCc1ccccn1)[C@@H]2CO | . | 0 | -4 | 3 | -1
CCO[C@H]1OC(C(=O)NC2CC2)=C[C@@H](c2coc3ccccc3c2=O)[C@@H]1CCCO | -26 | 1 | -3 | -1 | -5
O=C(C[C@H]1C=C[C@H](NC(=O)Nc2ccc(F)cc2)[C@H](CO)O1)NCc1ccccn1 | . | 4 | 2 | -3 | 17
CCN(CC)c1ccc(NC(=S)Nc2ccc(F)cc2)cc1 | -2 | 5 | 27* | 1 | 0
O=c1[nH]c(CCl)nc2cc(-c3ccc(F)cc3)sc12 | 43* | 2 | -1 | -2 | ?
O=C(C[C@H]1CC[C@@H]2[C@H](COC[C@@H](O)CN2CC2CCCCC2)O1)NCC1CC1 | . | -3 | -4 | 0 | 11
C[C@H](CO)N1C[C@H](C)[C@@H](CN(C)C(=O)C2CC2)OCc2ccccc2-c2ccccc2C1=O | . | -10 | 4 | 1 | 3
COC(=O)c1cc(C)nc2c1C(=O)C(=O)C=C2N1CCOCC1 | 2 | 63* | -3 | 0 | -2
CN1CCN(c2cc(N3CCN(C(=O)c4ccco4)CC3)c3c4c(onc24)-c2ccccc2C3=O)CC1 | -3 | . | . | . | .
